High-throughput results as filed in PubChem BioAssay.
Sampled rows, rich in hits. Any-hit rate of the full collection: about 19%.
HT1080NT lethal: qHTS for induction of synthetic lethality in tumor cells producing 2HG: qHTS for the HT-1080-NT fibrosarcoma cell line; HT-1080-NT fibrosarcoma viability, CellTiter-Glo ATP luminescence, 48 h; Potency, µM (titrated, usually from 46.1 µM), for the others: at the top dose activity, negative = less viability, usual class: cytotoxic; 360,000 compounds, 1.6% hits;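 note: NT is the 2HG producing partner of a matched IDH1 knockdown line; potency is the fitted concentration of half-maximal effect; 0% = DMSO-treated cells and -100% = media-only wells without cells; nearly all actives have a fitted effect of over 55% in size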
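Read-out is CellTiter-Glo luminescence after 10 minutes at room temperature, following 48 hours' compound treatment of HT-1080-NT cells (750 cells/well, RPMI, 5% FBS, 37 degrees C).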
TDP1 cell noCPT: qHTS for Inhibitors of human tyrosyl-DNA phosphodiesterase 1 (TDP1): qHTS in cells in absence of CPT; DT40 Tdp1-/- hTDP1 cells, no CPT, ATP luminescence, 48 h; Potency, µM (series often up to 46.2 µM), without a hit: top-dose activity change, negative = growth inhibition, usual class: inhibitors; 420,000 compounds, 15% hits; AID 686978, 2013; note: potency is the fitted concentration of half-maximal effect; nearly all actives have a fitted effect of over 55% in size
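Chicken DT40 Tdp1-/- cells stably complemented with human TDP1 were seeded at 400 cells/well with DMSO in place of 20 nM camptothecin. After compound pinning, cells grew at least 48 hr at 37 °C; viability read by CellTiter-Glo luminescence.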
DT40 TDP1 CPT: qHTS for Inhibitors of human tyrosyl-DNA phosphodiesterase 1 (TDP1): qHTS in cells in presence of CPT; chicken DT40 Tdp1-/-;hTDP1 cells + 20 nM CPT, ATP luminescence, 48 h; Potency, µM (titrated, usually from 46.2 µM), inactives show top-dose activity change, negative = growth inhibition, usual class: inhibitors; 420,000 compounds, 12% hits; AID 686979, 2013; note: potency is the fitted concentration of half-maximal effect; nearly all actives have a fitted effect of over 55% in size
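Cell growth measured by CellTiter-Glo luminescence after a minimum 48 h, 37 C compound exposure with 20 nM CPT in Tdp1-knockout DT40 cells stably expressing hTDP1, seeded 400/well; qHTS titration format.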
HT1080 IDH1KD tx: qHTS for induction of synthetic lethality in tumor cells producing 2HG: qHTS for the HT-1080-IDH1KD cell line. HT-1080 IDH1 knockdown viability, ATP luminescence, 48 h. Potency, µM (titrated, usually from 46.1 µM), for inactives: at the highest dose activity, negative = toxicity, most hits filed as cytotoxic. 360,000 compounds, 2% hits. AID 686971, 2013;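 note: potency is the fitted concentration of half-maximal effect; 0% = DMSO wells and -100% = cell-free medium wells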
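Cytotoxicity counter-line: IDH1KD HT-1080, 48 h, CellTiter-Glo. Curves classed by r2, magnitude and activity.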
IL1B secr inh: qHTS for Inhibitors of Inflammasome Signaling: IL-1-beta AlphaLISA Primary Screen. AID 743279, 2014. 360,000 compounds, 4.7% hits. THP-1 LPS/ATP IL-1B secretion, AlphaLISA, 16 h; stronger effect = lower value. activity change, % at 57.5 µM; in the data active = activity change below about -50%; inconclusive = mostly about -30% to -49%
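THP-1 cells pretreated 1 hr with compounds (up to 57.5 uM final), then stimulated with LPS (250 ng/mL final) plus ATP (1.25 mM final); secreted IL-1B measured by AlphaLISA after 16 hr, decreased signal indicating inhibition.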
* hit, by the source's call; ? = inconclusive; nt = no result shown; [ ] = remark or other dose. Unless noted, calls come from the whole dose curve; as a rule, active = well fitted curve in the direction sought with a large enough effect; inconclusive = small, poorly fitted or top-dose-only effect, or another doubt; inactive = no such curve, though single readings can be large; an effect the other way counts as inactive or inconclusive. Unless noted, % is set by controls: 0 for no effect and ±100 for the full control effect.

SMILES	HT1080NT lethal	TDP1 cell noCPT	DT40 TDP1 CPT	HT1080 IDH1KD tx	IL1B secr inh
CNC(=S)N/N=C(\C)c1cccc([N+](=O)[O-])c1	-1.1%	2.91µM*	1.3µM*	24.9%	-15.7
Cc1c(OCc2ccccc2)c(=O)ccn1Cc1ccc(Cl)cc1	?	16.4µM*	?	?	-17.7
C=CCNC(=S)Nc1ccc2nc(C)c(C)nc2c1	3.2%	18.4µM*	?	4.6%	11.3
O=C1NC[C@H](CCCCN2C[C@H](Cc3ccc(O)cc3)N(CC3CCCCC3)C(=O)C2=O)N(CC2CCCCC2)C1=O	7.1%	-10.9%	1.6%	5.1%	12.6
CCCCNC(=S)N(CCCN(C)C)Cc1cc2cc3c(cc2[nH]c1=O)OCO3	-4.3%	?	-1.3%	1.7%	-0.8
CN(C)S(=O)(=O)c1cccc(CNCC2COc3ccccc3O2)c1 (stereo not given)	0.3%	-5.0%	-23.2%	1.1%	20.1
Cc1c(O)nc(SC2CC(=O)N(c3cc(Cl)cc(Cl)c3)C2=O)[nH]c1=O (stereo not given)	20.2%	-5.7%	12.1%	17.6%	11.2
CCOC(CNCc1cc(C)c2[nH]c3ccccc3c2c1C)OCC	-3.4%	11.6µM*	16.4µM*	?	-95.6*
O=C(NC1CCCCC1)C(c1ccc(C(F)(F)F)cc1)n1c(=O)c(-c2ccco2)nc2ccccc21 (stereo not given)	-21.6%	?	1.64µM*	-15.9%	-8.6
CC(C)C[C@H]1CNC(=S)N1CC1CCCN1C[C@H](CC(C)C)N1C[C@H](Cc2ccc(O)cc2)N(CC2CCCCC2)C1=S (stereo not given in full)	-22.7%	18.4µM*	?	-23.6%	0.0
COc1ccc(C2=CC(c3cccc(C)c3)n3nnnc3N2)cc1 (stereo not given)	nt	16.4µM*	?	nt	nt
CC(CN(C)C)CN1c2ccccc2Sc2ccc(C(F)(F)F)cc21 (stereo not given)	nt	16.8µM*	?	nt	nt
Cc1cc(C)cc(NC(=O)C(=O)NCCCN2CCOCC2)c1	12.2%	6.1%	17.5%	-3.5%	-5.0
O=C(NCc1ccc2c(c1)OCO2)c1n[nH]c(=O)c2ccccc12	-19.8%	?	?	-13.1%	-2.8
CCOC(=O)c1cccc(Nc2ncnc3ccc(C)cc23)c1	?	20.6µM*	14.6µM*	?	-14.9
S=C(NCCc1ccccc1)Nc1ccc(Nc2ccccc2)cc1	?	?	16.4µM*	?	?
Cc1cc(Nc2ccc(F)cc2C)n2nc(C)nc2n1	0.9%	-8.1%	-11.1%	-2.0%	33.2
CC(=O)N1CCOc2ccc(S(=O)(=O)NCC3CCC(C(=O)Nc4ccc(C)cn4)CC3)cc21 (stereo not given)	-26.5%	13µM*	14.6µM*	-15.3%	-7.8
Cc1ccc(C)c(NC(=O)c2ccc(S(=O)(=O)N(C)CC3CCCO3)cc2)c1 (stereo not given)	-3.6%	?	?	-10.8%	-10.0
O=c1c2ccccc2c(/C=N/NS(=O)(=O)c2ccccc2)c(O)n1-c1ccccn1	-0.1%	-24.9%	-1.2%	-0.7%	16.8
c1coc(CNc2ncnc3c2nc2n3CCCC2)c1	nt	-22.2%	-1.6%	nt	nt
O=C(COC(=O)c1ccc2ccccc2c1O)NCC(F)(F)F	1.4%	?	-21.2%	-4.1%	-3.6
CCOC(=O)c1sc(=S)n(-c2cccc(C(F)(F)F)c2)c1SC	0.2%	-4.6%	-0.3%	-0.9%	-10.7
Cc1cc2c(c(-c3cnccn3)c1)OC(CNC(=O)c1ccccc1C(F)(F)F)C2 (stereo not given)	nt	-10.0%	-2.7%	nt	nt
